# Compound activity: PubChem BioAssay, National Center for Advancing Translational Sciences (NCATS)
# Six1-Eya2 inh = Six1/Eya2 interaction inhibition | actives 0.56% (n = 360,000) | AlphaScreen GST-Six1/His-Eya2 binding, biochemical; active compounds read low | activity change, % (concentration not given with the values); in the data active means activity change below about -65%; inconclusive means mostly about -30% to -63%; further: on the % scale 0 is the no-effect control and ±100 the full control effect
# Target sequence (O00167 whole entry, looked up): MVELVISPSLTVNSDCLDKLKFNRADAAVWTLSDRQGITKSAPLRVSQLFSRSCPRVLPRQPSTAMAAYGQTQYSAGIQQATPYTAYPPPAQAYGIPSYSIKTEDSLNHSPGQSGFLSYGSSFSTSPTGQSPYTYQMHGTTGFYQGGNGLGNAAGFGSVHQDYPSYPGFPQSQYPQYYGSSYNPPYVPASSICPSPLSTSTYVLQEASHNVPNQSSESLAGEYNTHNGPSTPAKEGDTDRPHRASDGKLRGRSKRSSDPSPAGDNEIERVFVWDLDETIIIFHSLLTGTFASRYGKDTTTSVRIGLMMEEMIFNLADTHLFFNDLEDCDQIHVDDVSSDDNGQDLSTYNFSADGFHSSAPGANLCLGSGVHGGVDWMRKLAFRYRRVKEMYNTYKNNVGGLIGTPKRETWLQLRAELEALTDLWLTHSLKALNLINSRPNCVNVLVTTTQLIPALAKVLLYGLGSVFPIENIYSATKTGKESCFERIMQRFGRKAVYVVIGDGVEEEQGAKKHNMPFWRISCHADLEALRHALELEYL
# Target sequence (Q15475 whole entry, looked up): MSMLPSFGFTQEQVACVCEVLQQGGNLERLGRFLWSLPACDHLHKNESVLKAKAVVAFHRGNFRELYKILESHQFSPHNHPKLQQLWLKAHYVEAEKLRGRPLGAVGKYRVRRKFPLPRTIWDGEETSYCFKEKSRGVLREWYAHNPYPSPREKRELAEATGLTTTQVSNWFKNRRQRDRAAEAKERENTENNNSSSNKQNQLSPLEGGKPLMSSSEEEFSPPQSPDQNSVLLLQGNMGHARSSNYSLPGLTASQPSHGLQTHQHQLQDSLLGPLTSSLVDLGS
#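 Homogeneous AlphaScreen proximity assay pairing GST-Six1 with His-tagged Eya2 (added as 5X mix: 250 nM and 500 nM) in 50 mM Tris pH 8.0, 300 mM NaCl, 1 mM TCEP. Glutathione donor and nickel acceptor beads; 1 h, 37 °C, dark.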
# ATXN viability = reduces viability in counter-screen for ATXN expression inhibitors | actives 0.49% (n = 400,000) | Potency, µM (highest dose often 56.7 µM), usual class: cytotoxic | S2 cells (HEK-293 line with an ATXN2-luciferase reporter) viability, CellTiter-Fluor protease fluorescence, 24 h; further: potency means the concentration at half of the fitted maximal effect; nearly all actives have a fitted effect of over 40% in size
# CtBP-E1A blk = CtBP/E1A binding inhibition; AlphaScreen GST-E1A/His-CtBP binding, 1536-well; active compounds read low; activity change, % (test concentration not listed); actives 0.49% (n = 340,000); in the data active means activity change below about -65%; inconclusive means mostly about -30% to -63%; further: on the % scale 0 is the no-effect control and ±100 the full control effect
#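 Steps: dispense buffer (Tris pH 8.0, NaCl 300 mM, TCEP 1 mM, BSA, Tween 20); add 5X protein mix (GST-E1A, His-CtBP, 125 nM each); pin 23 nL compound; 2 h at 37 °C, dark; add 5X beads (50 ug/mL); 1 h; read.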
# HepG2 viability = counter-screen for TGF-b inhibitors: cytotoxicity in HepG2 cells. HepG2 CAGA-GFP viability, ATP luminescence, 18 h. Potency, µM (titrated, usually from 46.1 µM), for inactives: top-dose activity change, negative = cytotoxicity, actives largely listed as cytotoxic. actives 0.76% (n = 410,000). AID 588856; further: potency means the concentration at half of the fitted maximal effect
#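 CellTiter-Glo luminescence gave cytotoxicity after 18 hours at 37 degrees C. The cells were HepG2 CAGA-GFP in 1% FBS DMEM, stimulated with 500 pg/mL TGF-beta after compound addition. %Activity was normalised to no-cell wells (complete cell-killing) and DMSO (no toxicity), and curves were fitted and classified.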
# TGFb inhibitor = inhibitors of TGF-b signaling; actives 1.2% (n = 410,000); HepG2 CAGA-GFP TGF-b/SMAD3 reporter, GFP fluorescence, 18 h; TGF-beta stimulated, 500 pg/mL final; AID 588855; Potency, µM (titrated, usually from 46.1 µM), inactives show at the top dose activity, negative = inhibition, actives largely listed as inhibitors; further: potency means the concentration at half of the fitted maximal effect; on the % scale 0 is the no-effect control and ±100 the full control effect; nearly all actives have a fitted effect of over 65% in size
#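 GFP signal (ex488/em500-530) from TGF-beta-stimulated HEPG2 CAGA-GFP cells, 500 pg/mL final, 18 h at 37 degrees C in DMEM plus 1% FBS, normalized to unstimulated and DMSO-stimulated controls.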
# ATXN2 expr inh = inhibitors of ATXN2 expression. HEK-293 ATXN2-luciferase reporter, luminescence, 24 h. Potency, µM (top dose mostly 57 µM), for inactives: top-dose activity change, negative = inhibition, hits mostly inhibitors. actives 0.72% (n = 360,000). AID 1745845; further: potency means the concentration at half of the fitted maximal effect; on the % scale 0 is the no-effect control and ±100 the full control effect; nearly all actives have a fitted effect of over 55% in size
#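 ATXN2-luciferase reporter cells (luciferase flanked by upstream and downstream ATXN2 gene portions) were treated 24 h at 37 °C with compounds at up to 57 uM. SteadyGlo luminescence gave expression; GF-AFC fluorescence gave viability.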
# * marks the source's active call; other numbers are inactive results; i = inactive; u = inconclusive; x = no result given; ! = a repeat was not active. This is a sample that favours compounds with a hit; in the whole collection about 2.8% have one here. Unless noted, the call rests on the fitted dose curve; in most records, active means well fitted curve in the direction sought with a large enough effect; inconclusive means small, poorly fitted or top-dose-only effect, or another doubt; inactive means no such curve, though single readings can be large; an effect the other way counts as inactive or inconclusive.
SMILES,Six1-Eya2 inh,ATXN viability,CtBP-E1A blk,HepG2 viability,TGFb inhibitor,ATXN2 expr inh
O=C(O)c1ccc(S(=O)(=O)N2CCCc3ccccc32)cc1,3.8,i,3.2,5.2%,12.7%,7.2%
CCOc1ccc(-c2cn3c(n2)sc2cc(C(=O)NCCCN4CCCCC4)ccc23)cc1,x,u,x,2.51µM*,-0.5%,u
Cn1c(C(=O)NCCc2ccccc2)cc2cc(S(=O)(=O)N3CCCCC3)ccc21,x,x,x,-28.5%,u,x
CC(C)c1cnn2c(NCc3ccccc3)cc(N[C@@H](CO)[C@H](O)CO)nc12,x,x,x,x,x,0.273µM*
Cc1ccccc1NC(=O)Cc1nc(COC(=O)c2ccc(NC(N)=O)cc2)cs1,-6.9,i,-1.6,-1.8%,-1.7%,9.4%
COc1cc2ncnc(NCCCN3CCOCC3)c2cc1OC,-0.3,i,x,16.0%,1.7%,x
COc1ccc(C2NN=C(c3c[nH]c4ccccc34)C2O)cc1 (stereo not drawn),-0.8,i,x,-25.2%,u,x
Cc1cc(NCc2ccccc2)n2ncc(-c3ccccc3)c2n1,19.9,i,46.1,2.9%,19.7%,181.1%
CC1(C)OC(=O)C2(Cc3cc([N+](=O)[O-])ccc3N3CCCCCC32)C(=O)O1 (stereo not drawn),x,x,x,4.7%,1.9%,x
CCOc1ccccc1-n1c(SCC(=O)Nc2ccc(CC)cc2)nc2n[nH]c(C)c2c1=N,-15.3,20µM*,3.4,9.8%,u,u
COc1cccc(C(NC(C)=O)c2ccc3cccnc3c2O)c1 (stereo not drawn),-66.8*,u,-91.3*,-25.2%,u,u
COc1ccc(-c2c(C)[nH]n3c(=O)c(Cc4ccccc4)c(C)nc23)cc1,-67.1*,i,-70.9*,-44.2%,u,-3.4%
CN1CCN(c2ccccc2NC(=O)C(Cc2ccccc2)n2cccc2)CC1 (stereo not drawn),-5.4,29.9µM*,-28.8,-34.1%,-4.5%,0.0%
CCC(=O)NC(c1ccco1)c1cc(Cl)c2cccnc2c1OC (stereo not drawn),x,i,x,-3.3%,u,1.3%
CCOc1ccc(C2=NC(c3cccs3)=Nc3ccc(CC)cc3N2)cc1OCC,x,u,x,-0.6%,0.6%,28.7%
CCOC(=O)c1nn(-c2ccccc2)c(=O)c2c(NC(C)=O)scc12,22.6,i,-20.9,3.16µM*,2.3%,-24.0%
COc1ccccc1-c1ccnc(-n2ncc(C(=O)N3CCCCC3c3cccnc3)c2C)n1 (stereo not drawn),x,i,x,x,x,x
COc1ccc(-c2nc3ccc(C)cn3c2Cc2ccccc2)cc1OC,-15.0,28.2µM*,u,-42.9%,u,u
Cc1ccc(SCC(=O)Nc2ccc(O)c(-c3nc4cc(C)ccc4o3)c2)cc1,x,i,x,-26.5%,20.7%,31.1%
O=C(CCS(=O)(=O)c1ccc(F)cc1)Nc1nc(-c2ccccn2)cs1,-76.3*,u,x,-1.7%,u,x
O=c1[nH]c2ccccc2nc1-c1ccccc1,20.7,i,-3.9,15.0%,-2.5%,82.5%
COCCNC(=O)C1(C)CCCN(Cc2cc(-c3ccccc3)nn2C)C1 (stereo not drawn),7.7,i,-9.1,-13.8%,-0.9%,2.8%
O=C(Cn1c(=O)n(Cc2ccc3c(c2)OCO3)c(=O)c2ccccc21)Nc1cccc(Cl)c1,x,u,x,2.8%,-3.2%,-7.0%
CO[C@H]1C[C@@H]2CC[C@@H](C)[C@@](O)(O2)C(=O)C(=O)N2CCCC[C@@H]2C(=O)O[C@H]([C@H](C)C[C@@H]2CC[C@H](OP(C)(C)=O)[C@H](OC)C2)CC(=O)[C@H](C)C=C(C)[C@@H](O)[C@@H](OC)C(=O)[C@H](C)C[C@H](C)C=CC=CC=C1C,x,x,x,x,x,4.1%
O=C(CSc1nc(NS(=O)(=O)c2ccccc2)cc(=O)[nH]1)Nc1ccc(Cl)cc1,u,i,0.0,-27.3%,0.7%,-26.2%
SMILES,Six1-Eya2 inh,ATXN viability,CtBP-E1A blk,HepG2 viability,TGFb inhibitor,ATXN2 expr inh
O=C(Nc1ccc2nc3n(c(=O)c2c1)CCCC3)c1cncc(Br)c1,u,i,-65.3*,0.2%,4.4%,1.9%
CC(C)OCCCN1C(=O)c2[nH]nc(-c3ccccc3O)c2C1c1cccc(OCc2ccccc2)c1 (stereo not drawn),x,x,x,15.8µM*,u,x
CC1(Cc2ccccc2Cl)C(=O)Nc2ccc(OC(F)(F)F)cc21 (stereo not drawn),8.0,u,3.9,-90.4%,11.2µM*,u
CN(C)CC(O)COc1cccc(OCC(O)CN(C)C)c1 (stereo not drawn),-3.4,i,-2.1,-7.1%,-0.5%,-3.2%
O=c1nccc(N/N=C/c2ccccc2O)[nH]1,-75.0*,i,-92.2*,-29.7%,u,u
COc1ccc(NC(=O)NCCCN2CCN(c3cc(C)ccc3C)CC2)cc1,-0.4,u,-13.4,12.6µM*,u,u
COc1ccc(NC(=S)/N=C(\N)Nc2nc(C)c3ccc(C)cc3n2)cc1,u,15.8µM*,-29.7,-14.1%,-3.7%,u
O=C(NCc1nc2ccccc2[nH]1)C1=C[C@@H](c2ccc(Br)cc2)C[C@@H](OCCCCO)O1,-3.3,x,1.2,-37.7%,-15.7%,0.0%
COc1ccc(-c2csc(C(O)(c3ccccc3)C(F)(F)F)n2)cc1 (stereo not drawn),-1.1,u,7.7,-77.8%,u,u
Cc1ccn2c(Nc3ccc4c(c3)OCCO4)c(-c3ccc(N(C)C)cc3)nc2c1,x,u,x,-2.3%,6.5%,29.4%
NC(=NCCCCCCN=C(N)/N=C(\N)Nc1ccc(Cl)cc1)/N=C(\N)Nc1ccc(Cl)cc1,-1.5,31.6µM*!,-16.4,-28.3%,u,20µM*!
CCN=c1scc(-c2cccs2)n1/N=C/c1cc(OC)ccc1O,u,i,u,-42.7%,12.6µM*,24.3%
Cc1oc2ncn(CC(C)C)c(=O)c2c1C(=O)Nc1cc(F)ccc1F,x,u,x,3.5%,-5.2%,35.5µM*
CC(=O)Nc1cc(-c2cccc(C(=O)NCCO)c2)cn2c(-c3cccc(C(F)(F)F)c3)cnc12,-7.0,31.6µM*,-10.5,-110.5%,u,u
O=C(Nc1ccc2nc3n(c(=O)c2c1)CCCC3)c1cc([N+](=O)[O-])ccc1F,-29.3,x,-15.3,-59.9%,u,25.1µM*
CCN1CCN(c2ccc(Cl)cc2NC(=O)c2ccc(-n3nc(C)cc3C)cc2)CC1,-5.0,i,0.0,22.4µM*,-6.4%,u
COc1ccc(CN2CCCC(n3cc(C(=O)N4CCCCC4)nn3)C2)c(OC)c1OC (stereo not drawn),x,i,x,x,x,x
COc1ccc(OC)c(Nc2cc(C)c3ccccc3n2)c1,-13.5,i,x,-35.8%,u,x
CCOc1ccc(CNC(=O)CN2C(=O)CCn3nc(-c4cn(C)c5ccccc45)cc32)cc1OC,x,i,x,5.9%,10.4%,3.5%
Cc1ccc(Cl)c(OCC(O)CNC(C)(C)C)c1 (stereo not drawn),x,i,x,x,x,-8.2%
CCN1CNC(=S)N(CCc2ccccc2)C1,7.0,i,-3.6,-0.6%,6.9%,-11.7%
O=C(Nc1ccc2nc3n(c(=O)c2c1)CCCC3)c1cccc([N+](=O)[O-])c1,-66.0*,u,-0.4,-5.1%,-0.1%,8.4%
